High-throughput results (PubChem)
Sampled rows, rich in hits. Any-hit rate of the full collection: about 7.2%.
HEK293 tox: Cytotoxic Profiling in HEK 293 Cell Line of Diverse Libraries Using Quantitative High-Throughput Screening; HEK 293 viability, ATP luminescence (CellTiter-Glo), 48-72 h; Potency, µM (series often up to 115 µM), most hits filed as inhibitors; 6.6% of 94,000 active; AID 1345083, 2018; also: nearly all actives have a fitted effect of over 60% in size
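250 HEK 293 cells/well; compound by pintool; incubated 48 or 72 hr at 37 degree Celsius; CellTiter-Glo added, 10 min RT, luminescence imaged.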
NPR1 antag: Natriuretic polypeptide receptor (hNpr1) antagonism - Primary qHTS; Atrial natriuretic peptide receptor 1 (Homo sapiens), P16066; HEK293 hNpr1 GloSensor cGMP, ANP-stimulated luminescence; Potency, µM (highest dose often 46.3 µM), usual class: inhibitors; 1.6% of 76,000 active; AID 1347048, 2019; calls by dose curve; also: nearly all actives have a fitted effect of over 60% in size
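Compound pre-incubated 30 min at room temperature on GloSensor-loaded HEK293 cells stably carrying hNpr1 and the pGS-40F cGMP biosensor. Stimulation uses hNppA at 0.1 nM final; luminescence is taken at baseline and 20 min post-agonist.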
SNCA expr inh: Primary qHTS assay for inhibitors of alpha-synuclein gene (SNCA) expression; HEK-293 SNCA-luciferase knock-in, luminescence, 24 h; Potency, µM (doses to about 57.2 µM), most hits filed as inhibitors; 0.17% of 140,000 active; also: nearly all actives have a fitted effect of over 45% in size
FLuc inh-1: Firefly luciferase inhibition profiling of diverse chemical library using quantitative high-throughput screening; Luciferin 4-monooxygenase (Photinus pyralis), P08659; purified P. pyralis luciferase, luminescence, biochemical; Potency, µM (titrated, usually from 115 µM), hits mostly inhibitors; 2.5% of 76,000 active; also: nearly all actives have a fitted effect of over 65% in size
Target sequence (P08659 whole entry, looked up): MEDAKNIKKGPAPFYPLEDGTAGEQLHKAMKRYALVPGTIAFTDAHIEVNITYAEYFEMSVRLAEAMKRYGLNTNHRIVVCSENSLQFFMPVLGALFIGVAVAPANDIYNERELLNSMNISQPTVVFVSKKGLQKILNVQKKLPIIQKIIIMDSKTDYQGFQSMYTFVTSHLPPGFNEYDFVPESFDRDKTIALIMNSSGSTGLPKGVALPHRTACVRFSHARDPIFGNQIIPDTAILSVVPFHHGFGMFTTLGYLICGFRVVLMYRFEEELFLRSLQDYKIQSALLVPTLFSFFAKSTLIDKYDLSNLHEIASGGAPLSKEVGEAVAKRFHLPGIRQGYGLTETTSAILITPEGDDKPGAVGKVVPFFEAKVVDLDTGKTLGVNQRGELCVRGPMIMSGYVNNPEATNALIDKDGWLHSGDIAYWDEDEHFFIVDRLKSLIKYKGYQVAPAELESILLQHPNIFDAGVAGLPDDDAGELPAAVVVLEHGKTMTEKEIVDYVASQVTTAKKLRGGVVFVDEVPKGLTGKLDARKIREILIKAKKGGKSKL
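Purified 10nM P. pyralis luciferase with 10uM D-luciferin and 10uM ATP in 50mM Tris acetate pH 7.5, 10mM Mg acetate, 0.01% Tween-20, 0.05% BSA. qHTS titration; luminescence read by CCD imager.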
3T3 cytotox: Cytotoxic Profiling in NIH 3T3 Cell Line of Diverse Libraries Using Quantitative High-Throughput Screening | NIH 3T3 viability, CellTiter-Glo ATP luminescence, 48-72 h | Potency, µM (top dose mostly 96.7 µM), most hits filed as inhibitors | 4.3% of 94,000 active; also: nearly all actives have a fitted effect of over 55% in size
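Mouse fibroblast NIH 3T3 cells, 400 per well, received compound via pintool and were incubated for 48 or 72 hr prior to CellTiter-Glo ATP luminescence measurement.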
SNCA viab count: GF-AFC viability counterscreen for inhibitors of alpha-synuclein gene (SNCA) expression; 0.12% of 150,000 active; Potency, µM (series often up to 57.1 µM), usual class: cytotoxic; HEK-293-SNCA-luc viability, GF-AFC fluorescence, 24 h; AID 1671193, 2021; also: nearly all actives have a fitted effect of over 30% in size
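HEK-293-SNCA-luc cells (1500/well) plated 24 h, then exposed 24 h to a dilution series; GF-AFC added 30 min at 37C, fluorescence 405/540 nm; normalised to medium-only and DMSO wells, Hill fit.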
FLuc SDR no ATP: Firefly luciferase (FLuc-C-HiBiT) SDR gain of signal screen - without ATP; Purified FLuc-C-HiBiT, Nano-Glo HiBiT luminescence, no ATP; AID 1963318, 2024; shares compounds with FLuc inh-1; Potency, µM (highest dose often 32.7 µM), most hits filed as activators; 7.8% of 1,300 active; also: nearly all actives have a fitted effect of over 55% in size
FLuc SDR ATP: Firefly luciferase (FLuc-C-HiBiT) SDR gain of signal screen - plus ATP | shares compounds with FLuc inh-1 | purified FLuc-C-HiBiT + ATP, HiBiT complementation luminescence | Potency, µM (titrated, usually from 32.7 µM), most hits filed as activators | 8.7% of 1,300 active;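 also: signal reports ligand binding via conformational change of the enzyme rather than luciferase catalysis; nearly all actives have a fitted effect of over 55% in size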
FLuc inh-2: Firefly luciferase (FLuc-C-HiBiT) enzymatic inhibition screen - Functional assay; shares compounds with FLuc inh-1; purified FLuc-C-HiBiT enzyme, luciferin luminescence; Potency, µM (titrated, usually from 32.7 µM), most hits filed as inhibitors; 42% of 1,300 active; AID 1963320, 2024; also: nearly all actives have a fitted effect of over 70% in size
Hits are given with their value; – = inactive; ? = inconclusive; · = no result shown. Unless noted, calls follow the shape of the dose curve; as a rule, active = well fitted curve in the direction sought with a large enough effect; inconclusive = small, poorly fitted or top-dose-only effect, or another doubt; inactive = no such curve, though single readings can be large; an effect the other way counts as inactive or inconclusive.

SMILES | HEK293 tox | NPR1 antag | SNCA expr inh | FLuc inh-1 | 3T3 cytotox | SNCA viab count | others
O[C@H]1CCCC[C@@H]1NC1CCN(c2nc3ccc(Cl)cc3s2)CC1 | 22µM | ? | – | ? | 10µM | –
Cc1ccc(C(=O)Nc2cccc(-c3ccc(N4CCN(C)CC4)nn3)c2)cc1C | ? | – | – | 6.3µM | 25µM | – | FLuc SDR no ATP=?;FLuc SDR ATP=?;FLuc inh-2=3.9µM
CC(C)N(C)Cc1ccc(-c2nc(-c3cccnc3)cc(=O)[nH]2)cc1 | – | – | – | – | – | –
COC(=O)c1c(-c2cccs2)csc1NC(=O)c1ccc(C)cc1 | · | · | – | · | · | – | FLuc SDR no ATP=–;FLuc SDR ATP=–;FLuc inh-2=?
COCCCNC(=O)c1cn2cc(-c3cccc(C#N)c3)sc2n1 | ? | · | – | · | 45µM | –
COc1ccc2cc(C3CN(C(=O)Cc4ccc(O)cc4)CCO3)ccc2c1 (configuration not stated) | ? | ? | – | 8.9µM | ? | – | FLuc SDR no ATP=–;FLuc SDR ATP=–;FLuc inh-2=?
COc1cccc(CC(=O)NCCn2ccn3nc(-c4ccc(C)cc4C)cc3c2=O)c1 | ? | – | – | 11.2µM | ? | – | FLuc SDR no ATP=?;FLuc SDR ATP=–;FLuc inh-2=?
CCOc1ccc(NC(=O)Nc2cccc(C(=O)O)c2)cc1 | · | · | · | · | · | · | FLuc SDR no ATP=4.42µM;FLuc SDR ATP=0.007µM;FLuc inh-2=0.0088µM
CC1=C[C@@H](CNCc2ccccc2F)[C@H](C(C)C)C[C@H]1Cc1nc2c(C)cccc2[nH]1 | 25.1µM | ? | ? | – | 28.2µM | ?
O=C(c1ccco1)N1CCC(N2CC3(CCCC3)C2c2ccccc2)CC1 (configuration not stated) | ? | · | – | · | ? | –
O=C(Nc1ccccc1)C1CCN(C(=O)N2CC3CC(C2)[C@H]2CCCC(=O)N2C3)CC1 (some centres not stated) | – | – | – | – | – | – | FLuc SDR no ATP=–;FLuc SDR ATP=–;FLuc inh-2=–
COc1ccc(-c2nc(C(C)C)nc3c2CCN(C(=O)c2ccccc2Cl)CC3)cc1 | ? | – | – | – | ? | ?
Cc1ccc(-n2ncc3c(NC4CCCC4)ncnc32)cc1 | · | · | – | · | · | – | FLuc SDR no ATP=?;FLuc SDR ATP=?;FLuc inh-2=0.624µM
c1cncc(COc2cc3c(cn2)NCCN(CC2CCCCC2)C3)c1 | ? | – | – | – | ? | –
OCC1(CC2CC2)CCCN(c2nc(-c3ccccc3)no2)C1 (configuration not stated) | ? | – | – | 14.1µM | ? | – | FLuc SDR no ATP=–;FLuc SDR ATP=–;FLuc inh-2=–
Cc1noc(C)c1CC(=O)N1CCOc2c(cc(-c3nc4ccccc4s3)cc2OC2CCOC2)C1 (configuration not stated) | · | · | · | · | · | · | FLuc SDR no ATP=–;FLuc SDR ATP=–;FLuc inh-2=–
O=C(NC1CCN(c2ccc3nnc(-c4ccccc4)n3n2)CC1)c1ccc(Cl)nc1 | – | · | · | · | – | ·
COCc1c(C(=O)N[C@H](c2ccc(OC)nc2)C2CC(O)C2)noc1C (some centres not stated) | – | – | – | – | – | –
